Assay [1] has as its target human Peroxisome Proliferator-activated Receptor alpha (PPARa), PPARA (gene 5465) (UniProt Q07869). Description: ATG_PPARa_TRANS: Attagene TRANS-FACTORIAL HepG2 Assay for human Peroxisome Proliferator-activated Receptor alpha (PPARa) (AID 2283001; active means hit-call score of the fitted dose curve at least 0.9, where 1 is the maximum;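 on AC50: potency for gain of reporter signal over DMSO so agonist or activator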). Put shortly:
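Reporter transcripts from GAL4-UAS units in transfected HepG2 were quantified 24 h after dosing. Detection used reverse transcription, PCR, fluorescent primer extension and capillary electrophoresis, with DMSO as baseline.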

Assay [2] concerns the target human Peroxisome Proliferator-activated Receptor delta (PPARd), PPARD (gene 5467) (UniProt Q03181). Description: ATG_PPARd_TRANS: Attagene TRANS-FACTORIAL HepG2 Assay for human Peroxisome Proliferator-activated Receptor delta (PPARd) (AID 2283002; active means hit-call score of the fitted dose curve at least 0.9, where 1 is the maximum). Put shortly: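 Transient HepG2 transfection (multiple GAL4-UAS RTUs, chimeric receptor-Gal4); 24 h dosing; total RNA → oligo(dT) RT → PCR → 6-FAM primer extension → HpaI cut → CE. Positive direction vs DMSO.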

Read-out in assay [3]: Intercellular Adhesion Molecule 1 (ICAM1), ICAM1 (gene 3383)
Put plainly: BSK_3C_ICAM1: BioMAP Diversity Plus: 3C Assay for Intercellular Adhesion Molecule 1 (ICAM1) Biomarker Activity (AID 2283003). Particulars: primary human endothelial cells (HUVEC); actives raise or lower the signal. The procedure, abridged: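 Primary human umbilical vein endothelial cells in the BioMAP 3C system were exposed to chemicals for 24 h, then ICAM-1 was quantified by ELISA. Activity was fitted bidirectionally against the DMSO negative control baseline.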

Assay [4] can be described thus: BSK_3C_Proliferation: Cell Proliferation Assessment in the BioMAP Diversity Plus: 3C Assay (AID 2283006).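 On AC50: potency may reflect either rise or fall in cell number versus DMSO.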 Particulars: primary human endothelial cells (HUVEC). The procedure, abridged:
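Human umbilical vein endothelial cells were grown sub-confluent and exposed to chemical for 48 h, then fixed with 10% TCA and stained with 0.1% sulforhodamine B; absorbance at 560 nm gave relative cell number, fitted bidirectionally against DMSO baseline.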

Assay [5] deals with Peroxisome proliferator-activated receptor gamma (Homo sapiens) (UniProt P37231). Put plainly: ATG_PPARg_TRANS: Attagene TRANS-FACTORIAL HepG2 Assay for human Peroxisome Proliferator-activated Receptor-gamma (PPARg) (AID 2283007; active means hit-call score of the fitted dose curve at least 0.9, where 1 is the maximum). The procedure, abridged: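 Human hepatoma HepG2, transient MRTU transfection, 24 h treatment. mRNA reporter signal by RT-PCR plus capillary electrophoresis, fluorescence detection; fitted for increase over DMSO negative control.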
Peroxisome proliferator-activated receptor gamma (Homo sapiens), sequence (P37231 whole entry, looked up): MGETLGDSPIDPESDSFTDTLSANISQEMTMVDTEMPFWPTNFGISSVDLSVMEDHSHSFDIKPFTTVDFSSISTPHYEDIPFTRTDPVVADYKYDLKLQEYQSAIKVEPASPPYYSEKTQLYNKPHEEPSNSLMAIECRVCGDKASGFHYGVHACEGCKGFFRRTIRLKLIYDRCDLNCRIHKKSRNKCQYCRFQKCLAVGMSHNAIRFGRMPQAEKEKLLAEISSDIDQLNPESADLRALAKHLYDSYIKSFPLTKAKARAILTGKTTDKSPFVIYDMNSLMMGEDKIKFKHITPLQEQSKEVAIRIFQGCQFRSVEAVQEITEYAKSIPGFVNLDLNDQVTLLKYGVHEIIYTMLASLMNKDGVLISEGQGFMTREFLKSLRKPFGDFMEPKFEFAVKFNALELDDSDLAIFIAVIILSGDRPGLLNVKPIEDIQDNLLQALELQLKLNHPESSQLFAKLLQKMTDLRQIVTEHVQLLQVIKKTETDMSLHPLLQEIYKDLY

The target in assay [6] is Nuclear receptor subfamily 1 group I member 2 (Homo sapiens) (UniProt O75469). Put plainly: ATG_PXR_TRANS: Attagene TRANS-FACTORIAL HepG2 Assay for human Pregnane X Receptor (PXR) (AID 2283008; active means hit-call score of the fitted dose curve at least 0.9, where 1 is the maximum). The procedure, abridged:
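HepG2 cells transiently transfected with GAL4-UAS reporter units and PXR-Gal4 chimera, exposed 24 h. Reporter mRNA quantified by RT-PCR, fluorescent labelling, HpaI digestion and capillary electrophoresis; gain of signal vs DMSO.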

Assay [7] deals with human Retinoic Acid Receptor gamma (RARg), RARG (gene 5916) (UniProt P13631). Description: ATG_RARg_TRANS: Attagene TRANS-FACTORIAL HepG2 Assay for human Retinoic Acid Receptor gamma (RARg) (AID 2283009; active means hit-call score of the fitted dose curve at least 0.9, where 1 is the maximum). Put shortly: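 HepG2 cells transiently transfected with multiplexed reporter units expressing chimeric RARg-GAL4 and GAL4-UAS-driven reporters; 24 h compound exposure. Reporter mRNA quantified by RT-PCR with fluorescent labelling and capillary electrophoresis; gain-of-signal fitted relative to DMSO baseline.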
human Retinoic Acid Receptor gamma (RARg), RARG (gene 5916), sequence (P13631 whole entry, looked up, the tested form may be a part): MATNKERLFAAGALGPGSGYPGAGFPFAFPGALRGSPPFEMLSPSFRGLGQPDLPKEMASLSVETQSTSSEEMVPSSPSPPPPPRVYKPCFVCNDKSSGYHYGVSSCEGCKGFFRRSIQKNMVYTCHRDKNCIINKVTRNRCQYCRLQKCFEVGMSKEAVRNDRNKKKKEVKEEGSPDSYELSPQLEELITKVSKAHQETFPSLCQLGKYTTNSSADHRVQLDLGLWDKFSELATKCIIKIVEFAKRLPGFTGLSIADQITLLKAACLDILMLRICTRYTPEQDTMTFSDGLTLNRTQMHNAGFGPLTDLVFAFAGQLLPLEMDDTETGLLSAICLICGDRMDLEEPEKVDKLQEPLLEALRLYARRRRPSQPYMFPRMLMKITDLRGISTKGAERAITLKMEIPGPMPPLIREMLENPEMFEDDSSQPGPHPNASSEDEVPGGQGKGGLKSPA

In assay [8] the target is human Retinoid X Receptor beta (RXRb), RXRB (gene 6257) (UniProt P28702). Put plainly: ATG_RXRb_TRANS: Attagene TRANS-FACTORIAL HepG2 Assay for human Retinoid X Receptor beta (RXRb) (AID 2283013; active means hit-call score of the fitted dose curve at least 0.9, where 1 is the maximum). Put shortly:
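HepG2 cells transiently transfected with multiplexed reporter units driven by GAL4-UAS and exogenous chimeric NR-Gal4 proteins; treated 24 h. Reporter mRNA measured by RT-PCR, 6-FAM labelling and capillary electrophoresis; gain-of-signal fitted versus DMSO baseline.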

Assay [9] concerns the target human Thyroid Receptor alpha (THRa1), THRA (gene 7067) (UniProt P10827). Description: ATG_THRa1_TRANS: Attagene TRANS-FACTORIAL HepG2 Assay for human Thyroid Receptor alpha (THRa1) (AID 2283014; active means hit-call score of the fitted dose curve at least 0.9, where 1 is the maximum). Put shortly: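 First, HepG2 cells receive multiple GAL4-UAS reporter units and the chimeric receptor. They are then dosed for 24 h, after which RNA is reverse-transcribed, amplified, labelled, HpaI-cut and sized by capillary electrophoresis; gain relative to DMSO is scored.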

Read-out in assay [10]: E-selectin (Homo sapiens) (UniProt P16581)
Put plainly: BSK_3C_Eselectin: BioMAP Diversity Plus: 3C Assay for Eselectin Biomarker Activity (AID 2283015).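 Further: cell surface E-selectin protein quantified by ELISA 24 h after dosing.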 Particulars: primary human endothelial cells (HUVEC); actives raise or lower the signal. Put shortly:
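Human vascular endothelium from umbilical vein is exposed to test chemicals for 24 h. E-selectin levels are read by ELISA and compared with DMSO controls.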

Read-out in assay [11]: Interleukin-1 alpha (IL1a), IL1A (gene 3552)
Description: BSK_BE3C_IL1a: BioMAP Diversity Plus: BE3C Assay for Interleukin-1 alpha (IL1a) Biomarker Activity (AID 2283016). Particulars: primary human bronchial epithelial cells; actives raise or lower the signal. Put shortly:
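Human primary bronchial epithelial cells (BE3C system) were dosed with compound and IL-1a measured by ELISA 24 h later. Activity was fitted bidirectionally against DMSO baseline; cytotoxicity was tracked in parallel cultures by SRB total-protein staining.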

Read-out in assay [12]: Monocyte Chemoattractant Protein-1 (MCP1), CCL2 (gene 6347)
Description: BSK_3C_MCP1: BioMAP Diversity Plus: 3C Assay for Monocyte Chemoattractant Protein-1 (MCP1) Biomarker Activity (AID 2283017). Particulars: primary human endothelial cells (HUVEC); actives raise or lower the signal. The procedure, abridged:
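Endothelial cells from human umbilical vein are dosed with chemical, cultured 24 h, then assayed for MCP-1 by ELISA; both increases and decreases are modelled against DMSO controls.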

Read-out in assay [13]: Monocyte Chemoattractant Protein-1 (MCP1), CCL2 (gene 6347)
Put plainly: BSK_4H_MCP1: BioMAP Diversity Plus: 4H Assay for Monocyte Chemoattractant Protein-1 (MCP1) Biomarker Activity (AID 2283018). Particulars: primary human endothelial cells (HUVEC); actives raise or lower the signal. The procedure, abridged: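 Human umbilical vein endothelial cells (4H system) dosed with chemical; MCP-1 measured by ELISA 24 h after dosing. Bidirectional curve fitting against DMSO negative control as baseline; parallel SRB total-protein staining tracks overt cytotoxicity.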

Read-out in assay [14]: Human Leukocyte Antigen - DR isotype (HLADR), HLA-DRA (gene 3122)
Put plainly: BSK_3C_HLADR: BioMAP Diversity Plus: 3C Assay for Human Leukocyte Antigen - DR isotype (HLADR) Biomarker Activity (AID 2283019). Particulars: primary human endothelial cells (HUVEC); actives raise or lower the signal. Put shortly: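 Endothelial cells from human umbilical vein are treated with test chemical; after 24 h, HLA-DR levels are measured by ELISA. Data are fitted in both directions using DMSO as the baseline.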

Read-out in assay [15]: Interleukin-8 (IL8), CXCL8 (gene 3576)
Description: BSK_3C_IL8: BioMAP Diversity Plus: 3C Assay for Interleukin-8 (IL8) Biomarker Activity (AID 2283020). To be noted: primary human endothelial cells (HUVEC); actives raise or lower the signal. The procedure, abridged:
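Primary human umbilical vein endothelial cells (3C system) were exposed to test chemical for 24 h, then IL-8 was quantified by ELISA. Responses were fitted bidirectionally against DMSO vehicle as baseline.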

Read-out in assay [16]: Monokine induced gamma interferon (MIG), CXCL9 (gene 4283)
Put plainly: BSK_3C_MIG: BioMAP Diversity Plus: 3C Assay for Monokine induced gamma interferon (MIG) Biomarker Activity (AID 2283021). Particulars: primary human endothelial cells (HUVEC); actives raise or lower the signal. The procedure, abridged:
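Primary human umbilical vein endothelial cells in the 3C system were exposed to chemical for 24 h, after which MIG was quantified by ELISA. Activity was fitted bidirectionally against DMSO as negative control and baseline.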

Assay [17] deals with Retinoic acid receptor RXR-alpha (Homo sapiens) (UniProt P19793). Put plainly: ATG_RXRa_TRANS: Attagene TRANS-FACTORIAL HepG2 Assay for human Retinoid X Receptor alpha (RXRa) (AID 2283012; active means hit-call score of the fitted dose curve at least 0.9, where 1 is the maximum). The procedure, abridged: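 HepG2 cells transiently transfected with multiplexed GAL4-UAS reporter units and chimeric NR-GAL4 fusions, dosed 24 h. Reporter mRNA measured by RT-PCR, FAM labelling, HpaI digestion and capillary electrophoresis; gain-of-signal fitted relative to DMSO baseline.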
Retinoic acid receptor RXR-alpha (Homo sapiens), sequence (P19793 whole entry, looked up, the tested form may be a part): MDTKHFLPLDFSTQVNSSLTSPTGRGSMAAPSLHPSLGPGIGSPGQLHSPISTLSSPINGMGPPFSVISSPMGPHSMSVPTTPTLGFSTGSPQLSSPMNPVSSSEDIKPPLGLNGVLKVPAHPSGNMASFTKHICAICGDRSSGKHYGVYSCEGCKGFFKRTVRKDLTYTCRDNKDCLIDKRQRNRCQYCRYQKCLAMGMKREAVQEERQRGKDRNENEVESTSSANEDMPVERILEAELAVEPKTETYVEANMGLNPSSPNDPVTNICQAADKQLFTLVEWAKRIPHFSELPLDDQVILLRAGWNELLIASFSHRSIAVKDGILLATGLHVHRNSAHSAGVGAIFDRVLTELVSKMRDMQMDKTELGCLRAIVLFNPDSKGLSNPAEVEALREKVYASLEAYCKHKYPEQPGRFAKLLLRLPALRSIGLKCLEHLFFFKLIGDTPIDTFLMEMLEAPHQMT

Assay [18] deals with human RAR-related Orphan Receptor gamma (RORg), RORC (gene 6097) (UniProt P51449). Description: ATG_RORg_TRANS: Attagene TRANS-FACTORIAL HepG2 Assay for human RAR-related Orphan Receptor gamma (RORg) (AID 2283011; active means hit-call score of the fitted dose curve at least 0.9, where 1 is the maximum). The procedure, abridged: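 Activity is scored as increase in GAL4-UAS reporter mRNA over DMSO, detected by fluorescent RT-PCR and capillary electrophoresis in HepG2 cells transiently expressing a RORg-Gal4 chimera, 24 h after dosing.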
human RAR-related Orphan Receptor gamma (RORg), RORC (gene 6097), sequence (P51449 whole entry, looked up, the tested form may be a part): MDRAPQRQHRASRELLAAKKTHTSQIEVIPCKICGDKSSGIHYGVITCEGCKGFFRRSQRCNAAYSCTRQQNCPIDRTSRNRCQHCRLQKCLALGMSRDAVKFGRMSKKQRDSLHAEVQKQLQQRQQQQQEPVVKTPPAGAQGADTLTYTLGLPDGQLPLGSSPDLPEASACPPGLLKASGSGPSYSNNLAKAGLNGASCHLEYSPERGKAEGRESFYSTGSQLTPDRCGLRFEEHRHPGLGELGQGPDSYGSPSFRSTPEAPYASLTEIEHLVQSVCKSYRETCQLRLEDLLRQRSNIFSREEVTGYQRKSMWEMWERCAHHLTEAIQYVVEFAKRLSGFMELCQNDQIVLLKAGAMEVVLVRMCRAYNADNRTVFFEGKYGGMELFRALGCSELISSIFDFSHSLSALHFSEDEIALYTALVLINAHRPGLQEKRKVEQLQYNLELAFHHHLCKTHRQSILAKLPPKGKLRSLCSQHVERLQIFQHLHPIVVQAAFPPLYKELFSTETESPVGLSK

What is called AC50 is the concentration at which the activity in the assay is half-maximal.

Inconclusive results are not listed. Active and inactive are the calls of the source. How the source made its calls, unless noted: active means hit-call score of the fitted dose curve at least 0.9, where 1 is the maximum; inactive means score below 0.9.

human Peroxisome Proliferator-activated Receptor delta (PPARd), PPARD (gene 5467), sequence (Q03181 whole entry, looked up, the tested form may be a part): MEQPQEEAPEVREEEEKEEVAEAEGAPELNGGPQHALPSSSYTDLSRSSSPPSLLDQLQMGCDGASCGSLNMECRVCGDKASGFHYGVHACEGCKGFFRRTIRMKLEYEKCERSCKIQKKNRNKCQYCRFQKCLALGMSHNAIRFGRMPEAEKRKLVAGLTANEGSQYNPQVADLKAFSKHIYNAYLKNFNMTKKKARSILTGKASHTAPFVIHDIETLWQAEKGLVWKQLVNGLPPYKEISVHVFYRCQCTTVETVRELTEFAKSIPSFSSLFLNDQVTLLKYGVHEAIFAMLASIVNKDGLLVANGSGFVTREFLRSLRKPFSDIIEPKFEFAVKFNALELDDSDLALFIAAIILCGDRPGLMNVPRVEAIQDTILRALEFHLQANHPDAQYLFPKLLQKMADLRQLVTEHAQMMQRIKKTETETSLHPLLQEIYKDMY
Nuclear receptor subfamily 1 group I member 2 (Homo sapiens), sequence (O75469 whole entry, looked up, the tested form may be a part): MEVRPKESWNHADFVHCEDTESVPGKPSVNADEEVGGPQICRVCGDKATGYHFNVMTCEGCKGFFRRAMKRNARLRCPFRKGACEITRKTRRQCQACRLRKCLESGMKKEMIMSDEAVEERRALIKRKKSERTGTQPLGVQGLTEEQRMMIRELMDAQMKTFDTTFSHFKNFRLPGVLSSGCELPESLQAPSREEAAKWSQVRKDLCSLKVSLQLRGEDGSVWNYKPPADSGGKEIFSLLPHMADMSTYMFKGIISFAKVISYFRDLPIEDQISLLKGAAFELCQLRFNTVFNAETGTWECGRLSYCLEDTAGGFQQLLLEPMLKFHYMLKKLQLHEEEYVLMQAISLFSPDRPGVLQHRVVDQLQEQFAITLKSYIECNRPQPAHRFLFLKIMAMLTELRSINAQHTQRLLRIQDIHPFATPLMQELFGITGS
human Peroxisome Proliferator-activated Receptor alpha (PPARa), PPARA (gene 5465), sequence (Q07869 whole entry, looked up, the tested form may be a part): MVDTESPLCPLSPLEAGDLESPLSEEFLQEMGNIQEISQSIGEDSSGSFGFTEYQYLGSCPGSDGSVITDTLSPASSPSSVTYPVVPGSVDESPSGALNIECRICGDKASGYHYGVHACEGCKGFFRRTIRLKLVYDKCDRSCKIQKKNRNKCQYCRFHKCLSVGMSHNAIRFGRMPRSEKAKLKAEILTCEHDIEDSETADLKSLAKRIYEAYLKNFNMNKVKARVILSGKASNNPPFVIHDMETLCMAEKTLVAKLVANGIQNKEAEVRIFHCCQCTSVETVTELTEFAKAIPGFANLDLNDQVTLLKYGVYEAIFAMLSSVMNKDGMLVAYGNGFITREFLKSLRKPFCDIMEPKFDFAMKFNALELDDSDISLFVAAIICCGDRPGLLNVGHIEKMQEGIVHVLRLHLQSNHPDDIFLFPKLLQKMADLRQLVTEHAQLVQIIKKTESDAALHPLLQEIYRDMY
E-selectin (Homo sapiens), sequence (P16581 whole entry, looked up): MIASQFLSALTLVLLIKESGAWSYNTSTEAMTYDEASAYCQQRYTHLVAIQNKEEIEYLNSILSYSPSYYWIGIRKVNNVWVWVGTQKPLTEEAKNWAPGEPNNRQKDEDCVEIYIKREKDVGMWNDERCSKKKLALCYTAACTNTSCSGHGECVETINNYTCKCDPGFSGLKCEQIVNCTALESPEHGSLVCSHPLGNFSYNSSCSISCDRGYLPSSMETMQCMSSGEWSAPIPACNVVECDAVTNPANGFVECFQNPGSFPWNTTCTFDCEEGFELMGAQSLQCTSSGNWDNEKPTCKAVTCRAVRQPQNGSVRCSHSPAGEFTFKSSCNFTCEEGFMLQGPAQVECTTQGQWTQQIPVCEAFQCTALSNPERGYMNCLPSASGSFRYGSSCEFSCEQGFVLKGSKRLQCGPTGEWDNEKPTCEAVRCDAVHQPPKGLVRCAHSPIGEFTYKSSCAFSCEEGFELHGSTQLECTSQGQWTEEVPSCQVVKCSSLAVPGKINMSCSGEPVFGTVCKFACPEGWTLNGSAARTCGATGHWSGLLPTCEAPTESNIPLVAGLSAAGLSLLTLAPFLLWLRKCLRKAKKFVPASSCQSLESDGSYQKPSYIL
human Retinoid X Receptor beta (RXRb), RXRB (gene 6257), sequence (P28702 whole entry, looked up, the tested form may be a part): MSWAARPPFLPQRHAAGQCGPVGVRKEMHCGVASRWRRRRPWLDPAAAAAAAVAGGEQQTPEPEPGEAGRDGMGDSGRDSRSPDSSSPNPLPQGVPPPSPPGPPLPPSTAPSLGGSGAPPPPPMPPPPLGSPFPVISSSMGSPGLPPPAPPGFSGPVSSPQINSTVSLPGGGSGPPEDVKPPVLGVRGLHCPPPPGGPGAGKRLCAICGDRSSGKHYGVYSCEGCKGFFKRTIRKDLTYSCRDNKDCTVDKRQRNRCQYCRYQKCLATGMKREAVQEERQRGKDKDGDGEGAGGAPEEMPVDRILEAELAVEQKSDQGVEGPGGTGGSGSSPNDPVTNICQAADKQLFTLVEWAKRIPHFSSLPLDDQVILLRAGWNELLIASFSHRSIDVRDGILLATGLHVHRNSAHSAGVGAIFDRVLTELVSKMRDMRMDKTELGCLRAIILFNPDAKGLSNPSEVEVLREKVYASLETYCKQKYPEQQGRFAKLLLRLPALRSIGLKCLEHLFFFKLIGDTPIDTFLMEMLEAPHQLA
human Thyroid Receptor alpha (THRa1), THRA (gene 7067), sequence (P10827 whole entry, looked up, the tested form may be a part): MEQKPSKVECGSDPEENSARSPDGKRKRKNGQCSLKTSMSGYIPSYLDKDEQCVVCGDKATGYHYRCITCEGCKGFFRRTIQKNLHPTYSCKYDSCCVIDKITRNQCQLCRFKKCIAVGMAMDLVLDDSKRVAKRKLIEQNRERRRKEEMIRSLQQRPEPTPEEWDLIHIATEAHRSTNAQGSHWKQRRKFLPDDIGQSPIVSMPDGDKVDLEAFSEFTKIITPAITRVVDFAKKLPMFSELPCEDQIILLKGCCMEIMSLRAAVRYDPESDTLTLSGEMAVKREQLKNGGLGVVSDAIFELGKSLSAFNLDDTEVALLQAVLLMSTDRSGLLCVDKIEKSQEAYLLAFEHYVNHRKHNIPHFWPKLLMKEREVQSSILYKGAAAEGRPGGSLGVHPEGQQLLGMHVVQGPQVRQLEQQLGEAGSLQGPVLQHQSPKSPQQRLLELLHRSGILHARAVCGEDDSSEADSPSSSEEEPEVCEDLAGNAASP

In the case of `CCCOC(=O)c1cc(O)c(O)c(O)c1`, the AC50 is 27.7 µM (active) in [1], 10.5 µM (active) in assay [4] and 31.8 µM (active) in assay [5]. The result in assay [2], in [3], in assay [6], in assay [7], in [8] and in assay [9] was inactive. In addition, the result in assay [10], in assay [11], in assay [12], in [13], in assay [14] and in assay [15] was inactive. The result in [16] was inactive.

For the compound `O=C(Nc1ccc(Cl)cc1)Nc1ccc(Cl)c(Cl)c1`, the compound was called inactive in assay [1], in [2], in [3], in assay [5], in [6] and in [7]. Also, the compound was classed as inactive in [17], in [8], in [9], in assay [10], in assay [11] and in assay [16]. The AC50 is 2.04 µM (active) in [4]; 3.28 µM (active) in [12]; 4.31 µM (active) in [13]; 1.68 µM (active) in [14]; 1.87 µM (active) in assay [15].

`CC(C)(O)c1ccc(CNC(=O)c2cccnc2Oc2ccc3nonc3c2)cc1`: the AC50 in assay [1] was 1.08 µM (active); in [6], 10.5 µM (active). For the same compound, the compound was called inactive in assay [2], in assay [3], in assay [4], in assay [7], in assay [18] and in [17]. In addition, the call in [8], in [10], in [11], in assay [12], in assay [13] and in assay [14] was inactive. Moreover, in assay [15], the result was inactive.

These data come from PubChem BioAssay (EPA / NIEHS).
